The list is not random: actives were taken first. Their share in the collection is about 4.6%.
D1 agonist – Allosteric Agonists of the Human D1 Dopamine Receptor: qHTS; HEK293 T-REx D1 cells, calcium flux, agonist mode; activation, % at 2 µM; D(1A) dopamine receptor (Homo sapiens), P21728; actives 1% (n = 360,000); also: 0% is about no effect
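Agonism was scored from calcium flux recorded over 180 s (1 read/s) after pintool compound addition, following a 10-cycle baseline. Cells were inducible force-coupled HEK293 TREx D1, plated overnight at 30 C and loaded with no-wash calcium dye.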
D1 potentiator – Potentiators of Human D1 Dopamine Receptor: qHTS; actives 0.036% (n = 360,000); HEK293 TREx D1 cells, calcium flux, dopamine EC20 potentiation; D(1A) dopamine receptor (Homo sapiens), P21728; potentiation, % at 10 µM; in the data active = potentiation above about 30%; also: 0% is about no effect
TRHR agonist – qHTS for Small Molecule Agonists and Allosteric Enhancers of Human TRH Receptor: Primary Screen for Agonists; TRHR cells, calcium flux fluo-8, FDSS agonist mode; activation, % at 2 µM; actives 0.18% (n = 360,000); AID 493084, 2011; also: 0% is about no effect
Target sequence (P34981 whole entry, looked up): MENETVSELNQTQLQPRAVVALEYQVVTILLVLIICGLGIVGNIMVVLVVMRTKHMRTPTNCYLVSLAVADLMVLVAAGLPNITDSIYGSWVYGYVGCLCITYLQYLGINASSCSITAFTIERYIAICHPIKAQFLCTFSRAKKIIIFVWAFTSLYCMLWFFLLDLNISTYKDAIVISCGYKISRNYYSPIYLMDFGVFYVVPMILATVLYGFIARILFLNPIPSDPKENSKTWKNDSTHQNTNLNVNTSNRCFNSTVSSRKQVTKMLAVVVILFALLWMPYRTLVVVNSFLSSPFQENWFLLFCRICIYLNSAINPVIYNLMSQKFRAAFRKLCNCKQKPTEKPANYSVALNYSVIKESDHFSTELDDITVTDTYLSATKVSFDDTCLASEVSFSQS
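Read-out: compound-evoked intracellular calcium rise in TRHR cells, fluo-8 dye, kinetic FDSS fluorescence at 1 s/cycle following a 10-cycle baseline. Cells cultured overnight before dye loading (30 min–1.5 h, RT).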
D1 antagonist – Antagonist of Human D 1 Dopamine Receptor: qHTS. D(1A) dopamine receptor (Homo sapiens), P21728. HEK293 TREx D1 cells, calcium flux, dopamine EC80; hits give low values. activity change, negative = inhibition, % at 10 µM. actives 3.2% (n = 360,000); in the data active = activity change below about -30%; also: % is scaled to controls: 0 for no effect and ±100 for the full control effect
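Allosteric or orthosteric antagonism assessed as attenuation of the calcium response to EC80 dopamine, added 180 s after compound, in induced HEK293 Trex D1 cells loaded with no-wash calcium dye.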
TRHR enhancer – qHTS for Small Molecule Agonists and Allosteric Enhancers of Human TRH Receptor: Primary Screen for Enhancers | Thyrotropin-releasing hormone receptor (Homo sapiens), P34981 | actives 0.66% (n = 360,000) | TRHR cells, fluo-8 calcium fluorescence, EC20 TRH enhancement | enhancement, % at 2 µM | AID 493056, 2011; in the data active = enhancement above about 30%; also: 0% is about no effect
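TRHR-expressing cells loaded with fluo-8 calcium dye were read kinetically (ex 480/em 530) during compound addition, then stimulated with an EC20 of TRH (10 nM final). Enhancement of the Gq-mediated intracellular calcium response was scored.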
Starred values were filed as active, the others as inactive; . = no result given; ! = not active in a repeat. Rule as the data show it, unless noted: active = activation above about 30%; inactive = the rest.

SMILES	D1 agonist	D1 potentiator	TRHR agonist	D1 antagonist	TRHR enhancer
COc1ccccc1N1CCN(S(=O)(=O)CCNC(=O)C2CC(=O)N(c3ccccc3)C2)CC1 (stereo unspecified)	8	-9	-1	-26	3
O=C(CCSc1ccc(F)cc1)Nc1ccc(-n2cnnn2)cc1	15	-13	0	-40*	1
CN(C)c1cccc(/C=C(\C#N)c2ccccc2)c1	-1	0	-1	-32*	17
Cc1ccc(NC(=O)CCc2ccc(C)o2)c(C)c1	32*	0	-1	30	-3
O=C(c1ccc(COc2ccc(Cl)cc2)o1)N1CCN(Cc2ccc3c(c2)OCO3)CC1	11	-11	2	-43*	-7
COc1ccc(CNC(=O)CCSc2ccc(F)cc2)cc1OC	2	-4	0	-40*	0
CCc1cccc(OCCOC(=O)CNS(=O)(=O)c2ccc(NC(C)=O)cc2)c1	10	-1	0	-3	6
O=C(Nc1cccc(-n2cccn2)c1)C1CCCN(Cc2ccccc2F)C1 (stereo unspecified)	6	-8	-1	-36*	-2
Cc1ccc(C)c(NC(=S)N2CCCC2)c1	0	-1	0	-65*	10
Cc1ccsc1C(=O)NCC(C)(C)N1CCOCC1	0	4	0	-1	8
CCC(=O)c1ccc(OCC(O)Cn2nnc3ccccc32)cc1 (stereo unspecified)	3	-2	0	24	3
NC(=O)c1nsc(C(=O)N(c2ccccc2F)C(C(=O)NCc2ccc(F)cc2)c2ccc(O)cc2)c1N (stereo unspecified)	10	-1	1	7	30*
CCn1ccc2cc(S(=O)(=O)N3CCC(C(=O)NCCc4ccccc4Cl)CC3)ccc21	3	3	0	-40*	1
CCOc1ccc2cc(C3CC(c4ccco4)=NN3S(C)(=O)=O)c(=O)[nH]c2c1 (stereo unspecified)	0	-7	0	-19	-3
CC(C)CCN(C(=O)Cc1ccccc1F)c1c(N)n(Cc2ccccc2)c(=O)[nH]c1=O	1	-3	1	-55*	1
COc1ccc(OCC(=O)Nc2ccc(-c3nc4cc(C)c(C)cc4o3)cc2)cc1	0	1	2	-31*	1
Nc1nnnn1/N=C/c1cc(Cl)cc(Cl)c1O	126*	2	25	-4	3
CCN(CC)CCNC(=O)C(=O)NCC1OCCN1C(=O)c1ccc2c(c1)OCO2 (stereo unspecified)	0	-4	0	-7	-5
CN(C(=O)c1ccc(S(=O)(=O)N2CCCC2)cc1)C1CCCCC1	3	-4	1	4	-4
COc1ccc(C(=O)N2CCC(C(=O)Nc3ccc(Cl)cc3)CC2)cc1	16	-3	-1	-42*	8
COC(=O)c1ccccc1NC(=O)C1CCN(C(=O)c2ccc(OC)cc2)CC1	1	-13	0	-33*	-5
CCCCSC1=N/C(=C/c2ccsc2)C(=O)N1c1ccccc1	16	-13	2	-45*	-8
COc1ccc(/C=C(/C#N)c2nc(-c3ccc(-c4ccccc4)cc3)cs2)cc1	0	0	-1	2	-1
COc1ccc(NC(=O)CSCC(=O)N2CCN(C(=O)c3ccco3)CC2)cc1	3	.	0	-63*	0
Cc1cccc(Oc2ccccc2NC(=O)CSCC(=O)Nc2cc(C)on2)c1	15	-7	0	-44*	-10
SMILES	D1 agonist	D1 potentiator	TRHR agonist	D1 antagonist	TRHR enhancer
c1ccc(-c2ccccc2OCCCCN2CCCCCC2)cc1	28	-12	0	-35*	3
O=C(COC(=O)C1CC1)c1c[nH]c2ccccc12	-4	1	0	-11	0
COc1ccc(C(=O)Nn2c(C)ccc2C)cc1OC	3	15	1	9	2
O=C(NNC(=O)c1cccnc1)Nc1ccc([N+](=O)[O-])cc1	4	-1	0	16	0
Cc1cccc(-n2c(=O)c3ccccc3n(Cc3ccccc3C#N)c2=O)c1	0	4	-1	10	8
CCOc1ccccc1Nc1cc(C)nc2nnnn12	1	-4	0	14	-10
COc1cc(NC(C)=O)c2ncccc2c1NC(C)=O	6	1	1	-36*	-2
Cc1c2cnn(-c3ccccc3)c(=O)c2c(C)n1CC(=O)NCCc1ccc(Cl)cc1	-2	-2	0	-6	-3
COC(=O)c1ccc(N2CCN(C(C)=O)CC2)c(NC(=O)COc2ccccc2C)c1	1	-8	0	8	-1
CCOC(=O)c1ccc(N2C(=O)C3C(/C=C/c4ccccc4)OC4(C(=O)c5ccccc5C4=O)C3C2=O)cc1 (stereo unspecified)	9	-2	-1	17	-11
CCOc1ccc(NC(=O)NC2(C(=O)NCc3ccco3)CCCCC2)cc1	0	.	0	-7	-5
C=C(C)c1cccc(C(C)(C)NC(=O)N2CCC(C)CC2)c1	0	-9	0	-43*	-9
COCC(=O)Nc1ccc(N2CCCC2)c(S(=O)(=O)Nc2ccccc2OC)c1	-1	9	0	-31*	-6
CC(=O)Nc1cccc(NC(=O)C2CCN(C(=O)c3ccco3)CC2)c1	4	-7	2	5	2
Cc1cccc(C)c1Nc1c(-c2ccc(N3CCOCC3)cc2)nc2ncccn12	13	-3	6	-23	19
COc1ccc(C(=O)NNC(=S)NC(=O)/C=C/c2cccs2)cc1	3	5	-1	-35*	0
COc1ccccc1NC(=O)Cn1c([N+](=O)[O-])cnc1C	4	1	0	5	-8
CC(C)(C)c1ccc(C(=O)NCCCNC(=O)c2ccco2)cc1	4	.	0	-3	1
O=C1NC(=O)C(CC(=O)N(Cc2ccco2)C2(C(=O)NC3CCCC3)CCCCC2)N1 (stereo unspecified)	2	-2	-1	-10	33*
CCCOc1ccc(/C(O)=C2/C(=O)C(=O)N(CCCOC)C2c2ccncc2)cc1 (stereo unspecified)	-1	7	0	10	1
COc1ccc(S(=O)(=O)c2c(Nc3c(C)cccc3C)sc(C(=O)c3ccc(F)cc3)c2N)cc1	52*	-2	3	9	8
COc1cc(CN2CCN(C(=O)c3ccc(-c4ccccc4)cc3)CC2)cc(OC)c1OC	0	-4	0	13	33*
O=C(c1ccc(O)cc1)c1ccc(O)cc1O	4	-4	0	5	4
O=C(NNC(=O)c1ccc(Cl)c(Cl)c1)c1cccnc1	1	-14	0	-74*	-5
Cc1ccc(/C=N/NC(=O)Cn2cncn2)cc1	1	0	1	3	6
